Screening results from PubChem.
Tau ThT inhib: blocks human tau fibril formation measured by thioflavin T. P10636. recombinant tau K18 P301L, heparin-induced fibrillization, ThT fluorescence. Potency, µM (series often up to 57.4 µM), inactives show top-dose activity, negative = inhibition, usual class: inhibitors. actives 2.1% (n = 270,000); active = well fitted curve in the direction sought with a large enough effect; inconclusive = small, poorly fitted or top-dose-only effect, or another doubt; inactive = no such curve, though single readings can be large; an effect the other way counts as inactive or inconclusive; note: nearly all actives have a fitted effect of over 55% in size
Target sequence (P10636 561-689 P618L limits assumed): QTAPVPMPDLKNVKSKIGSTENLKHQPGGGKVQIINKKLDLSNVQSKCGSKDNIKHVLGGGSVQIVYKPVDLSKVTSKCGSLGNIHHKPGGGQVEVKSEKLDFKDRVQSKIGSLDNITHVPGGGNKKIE
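Using a mix of unlabeled (15 uM) and Alexa 594-labeled (0.24 uM) tau K18 P301L, heparin-triggered fibrillization over 6 hr at 37 C was scored by ThT fluorescence.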
Tau fibril FP: blocks human tau fibril formation measured by polarization. actives 0.39% (n = 280,000). P10636. Potency, µM (highest dose often 57.7 µM), for inactives: at the highest dose activity, negative = inhibition, most hits filed as inhibitors. AID 1468. K18 P301L tau heparin fibrillization, Alexa594 FP, 6 h; active = well fitted curve in the direction sought with a large enough effect; inconclusive = small, poorly fitted or top-dose-only effect, or another doubt; inactive = no such curve, though single readings can be large; an effect the other way counts as inactive or inconclusive; note: nearly all actives have a fitted effect of over 55% in size
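Read-out: fluorescence polarization of Alexa 594-labeled tau (0.24 uM), 555 nm excitation, 632 nm emission. Mixtures held 15 uM unlabeled K18 P301L, compound and 20 uM heparin, pH 7 acetate buffer, incubated 6 hr at 37 C.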
JMJD2E inh: blocks human JMJD2E demethylase activity. JMJD2E catalytic domain, FDH-coupled NADH fluorescence (FDH is formaldehyde dehydrogenase). Potency, µM (series often up to 57.1 µM), for the others: at the highest dose activity change, negative = inhibition, actives largely listed as inhibitors. actives 1.6% (n = 230,000);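 note: 0% = wells with enzyme and -100% = buffer wells without enzyme; nearly all actives have a fitted effect of over 50% in size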
ALDH1A1 block: blocks purified human ALDH1A1 activity; P00352; Purified ALDH1A1, NADH fluorescence, propionaldehyde substrate; Potency, µM (series often up to 75.3 µM), without a hit: at the highest dose activity, negative = inhibition, most hits filed as inhibitors; actives 7.3% (n = 220,000); AID 1030;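 note: plate controls were no enzyme wells and a reference inhibitor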
Target sequence (P00352 whole entry, looked up): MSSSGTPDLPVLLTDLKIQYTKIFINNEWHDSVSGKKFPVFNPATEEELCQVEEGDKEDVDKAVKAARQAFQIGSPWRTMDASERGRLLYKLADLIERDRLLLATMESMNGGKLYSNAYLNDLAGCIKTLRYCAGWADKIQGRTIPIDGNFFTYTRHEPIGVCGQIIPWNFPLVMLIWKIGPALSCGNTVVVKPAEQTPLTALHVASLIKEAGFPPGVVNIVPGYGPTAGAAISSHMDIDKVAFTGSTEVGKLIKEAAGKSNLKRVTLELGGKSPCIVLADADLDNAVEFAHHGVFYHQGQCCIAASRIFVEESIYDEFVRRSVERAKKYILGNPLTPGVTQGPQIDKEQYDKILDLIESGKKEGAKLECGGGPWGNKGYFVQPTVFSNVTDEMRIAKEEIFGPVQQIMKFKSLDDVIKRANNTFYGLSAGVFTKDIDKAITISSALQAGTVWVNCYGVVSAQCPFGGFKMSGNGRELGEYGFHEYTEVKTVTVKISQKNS
HPGD block: blocks human HPGD enzyme activity; P15428; purified HPGD, NADH fluorescence kinetic, PGE2 substrate; Potency, µM, for the others: at the top dose activity change, negative = inhibition, hits mostly inhibitors; actives 4.3% (n = 150,000); AID 894
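20 nM HPGD preincubated 15 min at room temperature with compound in 50 mM Tris-HCl pH 8, 0.01% Tween 20. Started with 1 mM NAD+ and 30 uM prostaglandin E2; NADH fluorescence (360/450 nm) read 5 times over 30-s intervals, last minus first.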
Tau fluor counter: counter-screen for tau fibril formation inhibitors; actives 0.93% (n = 280,000); tau K18 P301L (four-repeat tau fragment) Alexa594 fluorescence, heparin fibrillization; Potency, µM (series often up to 57.7 µM), without a hit: top-dose activity change, negative = decrease; AID 1463; active = well fitted curve in the direction sought with a large enough effect; inconclusive = small, poorly fitted or top-dose-only effect, or another doubt; inactive = no such curve, though single readings can be large; an effect the other way counts as inactive or inconclusive; note: nearly all actives have a fitted effect of over 55% in size
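Human K18 P301L tau (15 uM unlabeled plus 0.24 uM Alexa 594-labeled, final) in 100 mM sodium acetate pH 7 was mixed with compound and 20 uM heparin and incubated 6 hr at 37 C.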
An asterisk follows results filed as active; ? = inconclusive; / = no result shown; [ ] = remark or other dose. Only some compounds are listed: those with a hit (about 9.9% of all), similar ones and a draw of the others. Unless noted, calls come from the whole dose curve; as a rule, active = well fitted inhibition curve with a large enough effect (not every such curve was filed as active); inconclusive = small, poorly fitted or top-dose-only effect, or another doubt; inactive = no such curve, though single readings can be large or run the other way. Unless noted, % is set by controls: 0 for no effect and ±100 for the full control effect; potency is the fitted concentration of half-maximal effect.

SMILES | Tau ThT inhib | Tau fibril FP | JMJD2E inh | ALDH1A1 block | HPGD block | Tau fluor counter
Cc1ccc(CNC(=O)c2cc(-c3cc(C)cc(C)c3O)n[nH]2)cc1 | -5% | -11% | 17% | / | / | ?
CC1CCN(S(=O)(=O)c2ccc3nc(NCc4ccc(F)cc4)ccc3c2)CC1 | 0% | ? | / | / | / | ?
CCc1nnc2c(NCc3ccccc3OC)nc3ccccc3n12 | 5% | -1% | / | / | / | -8%
COc1ccc(C(C)=O)cc1COc1ccc(-n2cnnn2)cc1 | -7% | 8% | 3% | 3.5µM* | ? | -4%
O=C(NCc1ccncc1)c1ccc(Br)o1 | -13% | -1% | -1% | 3.5µM* | -11% | -3%
C/C(=C\C(=O)c1ccc(Cl)cc1Cl)N(C)C | ? | -1% | -5% | 5.6µM* | / | -10%
Cc1nc2cc(C(=O)N3CCc4ccccc43)ccc2n1-c1ccc(F)c(F)c1 | -7% | 3% | -25% | ? | 14µM* | 9%
CCN(CC)S(=O)(=O)c1ccc(/C=C/C(=O)O)cc1 | 2% | 2% | -4% | 2% | / | 0%
S=C(Nc1cccc(Cl)c1)N1CCN(Cc2ccccc2)CC1 | -2% | -7% | 9% | -9% | -12% | -16%
Cn1c(=O)c2c(nc(SCC(=O)O)n2Cc2cc3c(cc2Cl)OCO3)n(C)c1=O | -13% | -10% | ? | 35µM* | 25µM* | -9%
CN1CCN(S(=O)(=O)c2ccc(NC(=O)Nc3cccc(Cl)c3)cc2)CC1 | ? | 18µM* | 3% | 0% | -7% | ?
COc1ccc(OCc2ccc(-c3nc(C#N)c(N4CCC(C)CC4)o3)o2)cc1 | -10% | -3% | / | / | / | ?
FC(F)(F)c1cccc(-n2cc(-c3ccccc3)c3c(N4CCCCC4)ncnc32)c1 | 5% | 1% | / | / | / | 3%
CC(=O)c1cccc(NC(=O)/C=C/c2ccc([N+](=O)[O-])s2)c1 | 4µM* | ? | 6% | -4% | / | ?
CC(/C=C1\SC(=S)N(NS(=O)(=O)c2ccc(C)cc2)C1=O)=C\c1ccccc1 | 11µM* | ? | 0% | / | / | -15%
Cc1cccc(C(=O)Nc2nnc(S(=O)(=O)N3CCOCC3)s2)c1 | 3.5µM* | 5% | / | / | / | -26%
Cc1c(C#N)c(N=CN(C)C)c(C(=O)c2ccc(Br)cc2)n1-c1ccc(Cl)cc1 | ? | -9% | -12% | 4% | -17% | -16%
CCOc1ccc(NC(=O)Cn2nc3c(cc2=O)CC(C)CC3)cc1 (stereo not given) | -1% | 2% | / | / | / | -7%
Cc1nc(C/C(=N\Nc2ccccc2)c2ccc(O)cc2O)cs1 | ? | -5% | 14µM* | 3.2µM* | / | 25µM*[quencher]
CC(C)C1Nc2ccc(S(N)(=O)=O)cc2C2C=CCC21 (stereo not given) | 20µM* | ? | -26% | 20µM* | -27% | ?
COc1ccccc1OCCSc1nnnn1-c1ccc(C)cc1 | ? | 2% | 2% | -15% | -14% | -27%
c1c2c(cc3sc(N4CCOCC4)nc13)OCO2 | ? | 0% | -23% | 10µM* | 28µM* | -16%
COCCCNC(=O)CCC(=O)NNc1nc2ccccc2c2nc(C)nn12 | 0% | -8% | 2% | 4% | / | 3%
COc1ccc(N2C(=S)NC3N2C(=S)NC3(C)c2ccccc2)cc1 (stereo not given) | ? | -17% | ? | 25µM* | / | -14%
COc1cc(NC(=O)CC(c2ccc(C)cc2)N2Cc3ccccc3C2=O)cc(OC)c1 (stereo not given) | 8% | ? | / | / | / | ?
SMILES | Tau ThT inhib | Tau fibril FP | JMJD2E inh | ALDH1A1 block | HPGD block | Tau fluor counter
CN(C)C(=O)COc1ncnc2scc(-c3ccc(F)cc3)c12 | 4% | 6% | 1% | 5% | / | 6%
COc1cccc2c1cc1c(=O)n(CC(=O)N3CCN(c4cccc(C)c4)C(C)C3)nc(C)n12 (stereo not given) | -5% | 3% | / | / | / | -6%
O=C(c1ccc(S(=O)(=O)Cc2cc(F)ccc2F)c([N+](=O)[O-])c1)N1CCCCC1 | -13% | 3% | -2% | 8.9µM* | 14µM* | -19%
Cc1nc(=S)c2ccccc2[nH]1 | -6% | -7% | -4% | 7.1µM* | -15% | -6%
O=C(CSc1ncn[nH]1)c1cccc([N+](=O)[O-])c1 | ? | ? | 7.9µM* | ? | ? | -27%
Cc1nn(C(C)C(=O)NCc2cccc(F)c2)c(=O)c2c1sc1ccccc12 (stereo not given) | -8% | 2% | / | / | / | -17%
O=C(N/N=C/c1ccc(OCC(=O)N2CCCCC2)cc1)c1ccccc1O | ? | -7% | -17% | -6% | 22µM* | -16%
CCCCN1C(=O)C(O)(CC(=O)c2ccccn2)c2ccccc21 (stereo not given) | -1% | -3% | -7% | 1µM* | / | 5%
O=C(/C=C/c1ccc([N+](=O)[O-])s1)N1CCCC1 | ? | -14% | ? | ? | / | -17%
CCc1ccc(OCC2c3cc(OC)c(OC)cc3CCN2C(=O)COc2ccccc2)cc1 (stereo not given) | -13% | -11% | / | / | / | -10%
Cc1c(C(=O)N2CCC(C(=O)Nc3ccc(F)c(Cl)c3)CC2)sc2nc[nH]c(=O)c12 | -4% | -8% | / | / | / | -15%
O=C(O)CN(c1ccccc1)S(=O)(=O)c1cc(C(F)(F)F)cc(C(F)(F)F)c1 | 1% | 3% | 2% | 9% | / | 2%
N#C/C(=C(/O)CCl)c1nnc2n1CCCCC2 | -13% | -3% | -4% | ? | / | -10%
CCOC(=O)C(NCCc1ccccc1F)(NC(C)=O)C(F)(F)F (stereo not given) | 6% | 0% | -3% | 11% | -8% | 4%
Cc1ccc(C)c(NC(=S)Nc2cccc3cnccc23)c1 | ? | ? | 28µM* | 8.9µM* | / | -14%
CCCCN(CC)CCNc1ncnc2onc(-c3ccc(Cl)cc3)c12 | -1% | 3% | / | / | / | -10%
CC(C)[C@H](NC(N)=O)C(=O)Nc1cccc(S(=O)(=O)N2CCOCC2)c1 | -5% | -1% | -8% | ? | / | 2%
CC(=O)c1cccc(NC(=O)CCNS(=O)(=O)c2cccc3nonc23)c1 | -7% | 1% | -5% | ? | / | -6%
Cc1ccc(OCC(=O)NCC(=O)n2nc(C)cc2C)cc1 | -3% | -4% | -9% | 3% | -2% | 5%
CC1=C(C(=O)Nc2ccccn2)C(c2ccc(Br)cc2)NC(=S)N1 (stereo not given) | -10% | 0% | -5% | 0.71µM* | -6% | -7%
CCOC(=O)C1=C(CSc2nc(-c3ccccc3)ccc2C#N)OC(N)=C(C#N)C1c1ccc(OC)cc1 (stereo not given) | ? | -9% | 57% | ? | ? | ?
